Assay results from the supplement of paper PMC3334620.
Whole data set: some 33,000 sequences, median “E-score (-0.5 to 0.5)” near -0.0034, cut for the highest 2% near 0.25. Only a selection was taken, and the highest values are over-represented in it overall.

Each sequence was assayed against T1, Yap3 (UniProt P38749) (assay: PBM E-score (8-mer binding enrichment) (E-score (-0.5 to 0.5)); higher = stronger / more preferred TF binding). Details: protein concentration: 100 nM; construct: GST-full length.
T1 sequence: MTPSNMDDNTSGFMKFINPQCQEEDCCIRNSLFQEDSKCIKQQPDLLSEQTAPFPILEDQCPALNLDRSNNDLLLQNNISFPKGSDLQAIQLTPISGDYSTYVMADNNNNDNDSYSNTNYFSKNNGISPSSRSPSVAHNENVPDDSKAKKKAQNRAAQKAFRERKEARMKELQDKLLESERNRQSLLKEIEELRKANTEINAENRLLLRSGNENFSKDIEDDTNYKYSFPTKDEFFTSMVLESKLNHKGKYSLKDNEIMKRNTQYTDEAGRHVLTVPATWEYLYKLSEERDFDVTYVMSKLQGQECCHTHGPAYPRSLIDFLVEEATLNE
Outline: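 Using PURExpress in vitro transcription/translation, GST-tagged yeast transcription factors were made in full-length or DNA-binding-domain form. These were applied at about 100-200 nM to double-stranded universal all-10-mer Agilent arrays, and bound protein was detected with fluorescent anti-GST. Scans were normalised with masliner before the Universal PBM Analysis Suite assigned E-scores to ungapped eight-base words pooled with their reverse complements.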

Sequence | PBM E-score
ATTACGAG | 0.228
AATTATGC | 0.273
AAAGGCAA | 0.254
GACAACAC | 0.00619
AACAGCAC | 0.0426
CAATTAGC | 0.085
GTACGTTA | 0.256
AATGGCTA | 0.169
GATGGAGC | -0.108
CATAGTAA | 0.198
AAACGTAT | 0.145
CGCGATTC | 0.198
GATAGAAA | 0.187
AATAGATA | 0.267
CGCGTGGA | -0.183
CAATATGG | -0.00272
AGACTATC | 0.0563
CGTCCTTC | 0.0406
AAATATGT | 0.286
AAATTAGT | 0.283
GCTACTAC | 0.255
AGATAAGG | -0.0911
AACTTATT | 0.21
GCAATTTA | 0.139
ATCCGATG | 0.0814

Sequence | PBM E-score
CATATCAA | 0.275
ACCCCCAT | -0.246
TATGATAA | 0.228
AGACATAA | 0.136
AGTGAGTA | 0.271
GGAGTAAA | 0.267
CATAATAG | 0.189
CTATAGTA | 0.156
CATTAATA | 0.193
AGCAAGAT | 0.14
GATGATTA | 0.0319
AATATGAC | 0.223
AGTAATAA | 0.254
CTAATCAA | 0.219
AGTAATTA | 0.307
ATTCACAA | 0.294
AAAAACGA | 0.256
GTATATCA | 0.0881
ATTATTAG | 0.259
GTTTGTCA | 0.133
ATAAGATG | 0.176
GATTGCGA | 0.108
AAAATTAG | 0.227
ATAAAGTA | 0.286
ATTACAGC | -0.046

Sequence | PBM E-score
CTAATTTA | 0.19
CCGATTTA | 0.107
GGTTCTAA | 0.218
GTACTTCA | 0.287
GAAAGAGA | 0.0574
GGCTCTGA | -0.03
TACTACTA | 0.223
GCAGAGAC | -0.322
GCAGGTTA | -0.0925
CTGCTGGA | -0.158
CCCCGCCA | 0.0511
CCTGGATA | -0.231
AACTAACA | 0.211
AATAATCC | 0.109
AATCGACA | 0.258
TCAAAGAA | -0.0713
CAGAGAAG | -0.127
GCTGAAAC | -0.0804
TTAGTAAA | 0.295
AAGAAGGG | -0.0033
GGTTAATA | 0.0683
GAAGCCTC | -0.198
GTTTACCA | 0.107
ATCTTCTA | 0.0985
ACTAGCAT | -0.0172

Sequence | PBM E-score
ATTACGAA | 0.329
CGATGGCC | -0.0485
CTTTATGC | 0.109
TGAACAAA | 0.248
CTGTAAGA | -0.0157
AGTTAGTC | 0.0694
CGTCCAAC | 0.0756
ACAACAGC | 0.0808
CCGCGCTA | 0.137
GAGATACA | 0.167
AGGTCGAT | 0.167
GTTCATAA | 0.0365
CATATTAA | 0.299
ACAGAGGT | -0.0174
AGCTCAGG | -0.0122
AATGATAT | 0.242
ATTTTAAA | 0.282
TATTTCAA | 0.235
ACCAAAAC | 0.104
AGCATGAC | -0.037
ACAAATAT | 0.274
GACAAAAA | 0.315
AAAAAACA | 0.315
CATCTACC | 0.145
AAAGACAA | 0.261

Sequence | PBM E-score
ATCCGTTC | 0.057
CAATTATG | 0.214
AAACCACC | 0.0609
AAGGTTCC | -0.0546
CACTAATA | 0.225
AATATCTC | 0.263
GATACAAA | 0.162
CCAATGAG | -0.0674
AATAAAGG | -0.0245
GCAAACAC | -0.0377
CTTGAGCA | -0.119
CTCAGTTA | -0.0635
ATTTCGAG | 0.141
GGAAAAAA | 0.248
ATATTACG | 0.412
CAGAGTTA | -0.0557
GTCGGAAA | 0.263
ACCATAAT | 0.264
CGAACAAG | 0.0425
GAAATTAC | 0.265
ACGCGTTG | -0.027
GTAAAGTA | 0.251
TCTAATCA | 0.185
TGGGGACA | -0.0974
TGTTGGAA | 0.122

Sequence | PBM E-score
GTATAAAA | 0.287
CCGATGTC | 0.0178
ACATTCTG | -0.0885
AAGTCGAA | -0.0326
GCCTAACC | -0.151
AGACTGAA | -0.0205
CACGGATA | 0.291
ATTAACTC | 0.193
TATTAACA | 0.23
AATGCATG | 0.188
AAGTCTCA | -0.101
ATCAGTTA | 0.272
ATATACTA | 0.306
AAATACTA | 0.141
ATACATTA | 0.266
AGTGCGCG | -0.0557
GCAGATAA | -0.0214
CTATTAAC | 0.188
CCGGCCAG | -0.181
CTCCATAA | -0.0865
AAAGCTGT | 0.15
ATATATGC | 0.224
AATGTGAT | 0.232
CAAAGATA | 0.0838
ATACAAAT | 0.173

Sequence | PBM E-score
AAGCGTTC | -0.0829
GATGACAC | 0.132
ACGTGTTG | 0.0914
CTAACACA | 0.146
GTGTATGA | 0.0534
AAGAACAG | 0.0639
CGGCTGTA | -0.147
GGAAGGTA | -0.0252
AAACTAAC | 0.232
GATTTTAC | 0.161
CATTATTC | 0.185
ATTAATTC | 0.3
AACACTGC | 0.186
ATGTGTTA | 0.2
AGCCTCAT | -0.158
ACTCGTTC | -0.0576
CGCGTAAG | 0.158
GATATATA | 0.271
AATTTAAG | 0.106
CTGCGATC | -0.0633
GTTAGTAA | 0.217
AGAAGGCA | -0.115
